This is a sample that favours compounds with a hit; in the whole collection about 3.8% have one here.
HSP90 refold inh = HSP90 refolding inhibition in rabbit reticulocyte lysate; luciferase refolding luminescence, 3 h; inhibition, % at 5.6 µM; actives 0.91% (n = 290,000);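 active = inhibition above the screen-wide mean plus 3 SD, computed separately per campaign, cut at about 16% in these data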;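 note: 0% = DMSO wells and 100% = 60 µM geldanamycin wells; inhibitors lower the luminescence because luciferase stays unfolded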
p-CIP stab down = p/CIP protein destabilization. Q05BA5. F442A p/CIP-EGFP cells, EGFP fluorescence, 16 h. decrease of EGFP signal, % at 10 µM. actives 0.01% (n = 290,000);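 active = EGFP signal decrease of at least 30% at 10 µM or well 3 SD below plate mean, unless failing retest; inactive = the rest, including hits failing retest or dose response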
Target sequence (Q05BA5 1-1403): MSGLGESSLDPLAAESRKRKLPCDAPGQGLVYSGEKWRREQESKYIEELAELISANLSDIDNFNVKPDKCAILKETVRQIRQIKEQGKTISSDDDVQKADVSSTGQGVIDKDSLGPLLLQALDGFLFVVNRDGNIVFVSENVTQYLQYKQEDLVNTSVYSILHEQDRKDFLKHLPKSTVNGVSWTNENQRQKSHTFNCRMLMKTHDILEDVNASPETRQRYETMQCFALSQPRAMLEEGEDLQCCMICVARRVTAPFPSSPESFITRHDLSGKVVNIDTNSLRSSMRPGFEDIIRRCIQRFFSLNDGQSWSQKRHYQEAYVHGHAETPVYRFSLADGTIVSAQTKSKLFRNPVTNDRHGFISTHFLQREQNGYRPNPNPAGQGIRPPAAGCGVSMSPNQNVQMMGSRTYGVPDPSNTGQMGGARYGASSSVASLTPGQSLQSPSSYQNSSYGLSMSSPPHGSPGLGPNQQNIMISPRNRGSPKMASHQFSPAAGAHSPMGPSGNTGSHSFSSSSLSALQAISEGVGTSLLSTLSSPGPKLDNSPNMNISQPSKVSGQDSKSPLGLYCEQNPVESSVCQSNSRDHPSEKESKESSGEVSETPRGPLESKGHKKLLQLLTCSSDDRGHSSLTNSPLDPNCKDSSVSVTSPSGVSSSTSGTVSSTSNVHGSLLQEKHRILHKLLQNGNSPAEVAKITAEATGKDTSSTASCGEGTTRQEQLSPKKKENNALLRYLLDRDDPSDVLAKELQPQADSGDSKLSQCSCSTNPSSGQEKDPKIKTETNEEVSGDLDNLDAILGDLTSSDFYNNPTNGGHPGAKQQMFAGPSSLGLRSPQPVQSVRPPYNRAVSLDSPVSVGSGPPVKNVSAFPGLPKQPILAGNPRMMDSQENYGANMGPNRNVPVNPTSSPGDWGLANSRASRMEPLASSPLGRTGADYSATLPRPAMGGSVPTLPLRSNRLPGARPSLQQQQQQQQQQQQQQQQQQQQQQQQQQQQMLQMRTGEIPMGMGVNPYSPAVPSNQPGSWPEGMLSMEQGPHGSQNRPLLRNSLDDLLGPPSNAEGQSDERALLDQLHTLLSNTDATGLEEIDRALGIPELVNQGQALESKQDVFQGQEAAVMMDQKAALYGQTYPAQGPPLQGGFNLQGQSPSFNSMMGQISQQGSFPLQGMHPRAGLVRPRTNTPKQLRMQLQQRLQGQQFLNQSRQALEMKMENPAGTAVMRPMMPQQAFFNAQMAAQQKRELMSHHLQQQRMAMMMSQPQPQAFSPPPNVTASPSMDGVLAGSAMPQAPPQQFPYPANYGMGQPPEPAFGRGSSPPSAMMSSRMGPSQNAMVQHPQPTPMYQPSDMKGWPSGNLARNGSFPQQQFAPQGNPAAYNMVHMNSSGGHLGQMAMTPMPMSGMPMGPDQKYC
Hsp70 act = transcriptional activators of Hsp70 | HeLa Hsp70 promoter luciferase reporter, luminescence; scaled: vehicle 0, proteasome-inhibitor control 100% | activation, % at 10 µM | actives 0.04% (n = 200,000);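 active = activation above the mean across all tested compounds plus 3 SD, cutoff set per campaign, cut at about 5.5% in these data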;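 note: 100% = MG132 at 30 µM as the positive control and 0% = DMSO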
HSF1 activator = increases HSF-1 driven luciferase reporter signal; NIH3T3-HGL HSF-1 luciferase reporter, MG132, 8 h; 100% = twice DMSO control signal; activation, % at 9 µM; actives 1.7% (n = 300,000);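 active = mean replicate activation of at least 50% with a set share of replicates each reaching 50%; inconclusive = only one of those two conditions met; inactive = mean below 50% and too few replicates reaching it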;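 note: 0% = median of the neutral control wells and 100% = twice that signal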
NALP1 yeast inh = NALP1 inhibition; S. cerevisiae NALP1/ASC/caspase-1 growth, X-gal OD620, 72 h; inhibition, % at 10 µM; actives 0.61% (n = 280,000); in the data active = inhibition mostly above about 24%, no sharp cut-off; inactive = mostly below about 32%
HSF1 inh = HSF1 inhibition | activity change, negative = inhibition, % at 7.5 µM (by protocol) | NIH3T3-HGL HSE-luciferase, MG132-induced, luminescence 8 h; stronger effect = lower value | actives 0.77% (n = 300,000);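 active = more than half of replicate wells show activity change below -50%, luminescence cut by over half; inconclusive = some wells, but at most half, below -50%; inactive = no replicate well below -50%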;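 note: luciferase reports HSF-1 transcriptional activity via heat shock element; 0% = median of DMSO wells and -100% = zero luminescence signal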
HSP90 inh confirm = HSP90 inhibition, confirmation assay | shares compounds with HSP90 refold inh | inhibition, % at 5.9 µM | rabbit reticulocyte lysate, luciferase refolding luminescence, 3 h | actives 64% (n = 2,300); in the data active = inhibition above about 18%;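 note: 0% = vehicle wells and 100% = reference inhibitor wells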
FLuc counter = blocks native firefly luciferase in HSP90 counter-screen; shares compounds with HSP90 refold inh; AID 1847; actives 48% (n = 2,300); purified native firefly luciferase, luminescence; inhibition, % at 5.9 µM;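 active = inhibition above the mean inhibition of all tested sample wells plus 3 SD, cut at about 10% in these data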;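 note: 0% = DMSO with luciferase and 100% = wells lacking luciferase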
Starred values were filed as active, the others as inactive; ? = inconclusive; . = no result shown.

SMILES | HSP90 refold inh | p-CIP stab down | Hsp70 act | HSF1 activator | NALP1 yeast inh | HSF1 inh | HSP90 inh confirm | FLuc counter
O=C(O)c1cccc(S(=O)(=O)Nc2cccc3ccccc23)c1 | -5 | -15 | . | -12 | 12 | -8 | . | .
O=C(O)c1ccc(N/N=C/c2cc3ccccc3nc2Cl)cc1 | 28* | 8 | . | -6 | . | -7 | 6 | -14
NS(=O)(=O)c1ccc(CCNC(=O)C2CCN(c3ncnc4c3nc3n4CCCCC3)CC2)cc1 | -1 | 0 | . | 6 | 11 | -4 | . | .
O=C(Nc1ccc(Cl)cc1)Nc1ccc(S(=O)(=O)Nc2ncccn2)cc1 | 2 | -1 | 0 | 5 | 9 | -6 | . | .
COC(=O)N/N=C/c1cccs1 | -2 | -10 | 0 | 5 | 6 | -10 | . | .
CC(OC(=O)C1CC1)C(=O)Nc1cc(C(F)(F)F)ccc1Cl (configuration not stated) | 2 | -11 | 0 | 4 | -8 | -16 | . | .
Fc1ccccc1OCCSc1nnnn1-c1ccccc1 | 25* | -10 | 0 | 44 | 15 | 33 | 29* | 6
COc1ccc(N2CC(C(=O)N3CCN(c4ccccc4)CC3)CC2=O)cc1 (configuration not stated) | 0 | -8 | . | 1 | -2 | -3 | . | .
COCCn1c(C)cc(C(=O)Cn2nc(C(=O)O)c3ccccc3c2=O)c1C | 67* | 9 | 0 | -30 | 6 | -17 | 75* | 1
C/C(=N\Nc1ccc(Cl)c(C(=O)O)c1)c1ccc(Br)s1 | 22* | -4 | . | -3 | 4 | 8 | 1 | -10
Cc1ccc(OCc2cc(C(=O)N(C)Cc3cnc4ccccn34)no2)cc1C | -5 | -19 | . | 8 | 18 | 2 | . | .
C/C(=N\Nc1ccc(C(=O)O)cc1)c1ccc(Br)cc1 | 46* | 2 | . | -34 | 2 | -19 | 78* | 67*
O=C(Nc1ccc2c(c1)OCCO2)c1ccc(Cl)cc1Cl | 33* | -1 | . | ? | 28 | 32 | 40* | 30*
COc1ccc2oc(C(=O)Nc3ccc(C)cn3)c(C)c2c1 | . | . | . | 39 | . | 19 | . | .
Cc1nnsc1S(=O)c1ccc(Cl)cc1 (configuration not stated) | -4 | 6 | . | 5 | -3 | 3 | . | .
O=C(NNS(=O)(=O)c1ccc(F)cc1F)c1csc(-c2cccnc2)n1 | 7 | 10 | . | -13 | 8 | -1 | . | .
Cc1cc(C)cc(Nc2ncc3c(n2)CCCC3=O)c1 | 17* | 2 | 0 | 27 | 8 | 9 | 43* | 23*
O=C1CCc2cc(S(=O)(=O)N3CCC(C(=O)NC4CCCc5ccccc54)CC3)ccc2N1 (configuration not stated) | 1 | -12 | 0 | 0 | -26 | -2 | . | .
NC(=O)c1c(NC(=O)COC(=O)c2ccc(S(=O)(=O)Nc3ccccc3)cc2)sc2c1CCCC2 | -2 | -7 | 0 | 11 | -5 | 5 | . | .
CCOc1cc(Br)c(CC(=O)NC2CCCCCC2)cc1OCC | 0 | 10 | . | 2 | -3 | 11 | . | .
CCOC(=O)c1c(C)[nH]c(C(=O)COC(=O)CSC)c1C | -1 | 5 | 0 | 26 | 5 | 16 | . | .
CCc1ccc(-c2cc(C(=O)Nn3cnnc3)c3ccccc3n2)cc1 | 30* | 3 | -1 | -33 | 1 | -24 | 56* | 30*
CC(C)c1ccc(-c2nc3ccccc3s2)cc1 | 84* | -6 | . | -92 | -5 | -91* | 98* | 94*
Cc1oc(-c2ccccc2Cl)nc1CN1CCCN(C(=O)c2ccco2)CC1 | -3 | -4 | 0 | 37 | -4 | 12 | . | .
CC(C)c1ccc(N(CC(=O)NCc2cccnc2)S(=O)(=O)c2ccccc2)cc1 | 27* | 0 | . | 14 | 8 | 11 | 1 | -3
SMILES | HSP90 refold inh | p-CIP stab down | Hsp70 act | HSF1 activator | NALP1 yeast inh | HSF1 inh | HSP90 inh confirm | FLuc counter
Cc1oc(C(=O)O)cc1COc1ccc2c3c(c(=O)oc2c1)CCC3 | 19* | 4 | 0 | 22 | 50 | 2 | 8 | -15
O=C(O)c1cccc(N/N=C/C2=C(Cl)c3cc(Cl)ccc3SC2)c1 | 18* | -8 | 0 | -54 | 6 | -41 | 27* | 30*
CCN(CC)CCn1c(=O)n(-c2ccc(Cl)cc2)c(=O)c2c3c(sc21)CN(C)CC3 | 4 | -18 | . | 1 | . | 6 | . | .
CCOc1ccc(N)c(SSc2cc(OCC)ccc2N)c1 | 30* | -9 | . | -22 | 19 | -10 | 41* | 9.6*
COc1cc(/C=C/C(=O)O)cc(S(=O)(=O)Nc2ccc(F)cc2)c1OC | 1 | 3 | 0 | -8 | 15 | -2 | . | .
O=c1nc(N/N=C/c2c[nH]c3ccccc23)cn[nH]1 | 27* | 3 | . | 21 | . | 10 | 30* | 14*
N#Cc1cc2ccc(N3CCOCC3)cc2cc1C#N | 18* | -6 | 0 | . | -3 | . | -1 | -11
C/C(=N/NC(=O)CNC(=O)c1cccnc1)c1cccc([N+](=O)[O-])c1 | 5 | 12 | 0 | -2 | 22 | 0 | . | .
Cc1ccc2c(COC(=O)c3ccc(NC(=O)CC#N)cc3)cc(=O)oc2c1C | 19* | -5 | . | 56* | 24 | 19 | 22* | -6
O=C(CN(C(=O)c1ccccc1)N1C(=O)CCC1=O)c1cccs1 | -2 | -1 | . | 1 | 2 | 5 | . | .
C/C(=N\Nc1ccc(C(=O)O)cc1)c1ccc(Cl)s1 | 22* | -9 | . | -1 | -2 | 1 | 29* | 22*
CCOc1ccc(-c2cnc3ccccc3n2)cc1 | 42* | -14 | . | -58 | 12 | -58* | 86* | 80*
CC(C)(C)c1ccc(OCC(O)CN2CCN(c3ccccn3)CC2)cc1 (configuration not stated) | 40* | -4 | . | 1 | 13 | -7 | 2 | -2
CCOc1ccc(-c2cc(C(=O)N/N=C(\C)c3cccnc3)c3ccccc3n2)cc1 | 28* | -19 | . | 1 | 17 | 9 | 3 | -23
CC(C)(C)c1ccc(C(=O)NCc2ccccc2)cc1 | 0 | -12 | 0 | 30 | 3 | 12 | . | .
Cc1cc2oc(C(=O)Nc3nonc3C)c(C)c2cc1Cl | -2 | -15 | . | 7 | 23 | 9 | . | .

Compound activity: PubChem, several laboratories
